# Screening results from PubChem.
# TDP1 inh: blocks human tyrosyl-DNA phosphodiesterase 1. Potency, µM (top dose mostly 130 µM), without a hit: at the highest dose activity change, negative = inhibition, most hits filed as inhibitors. Q9NUW8. recombinant TDP1, AlphaScreen DNA substrate cleavage. hit rate 0.28% among 350,000; also: nearly all actives have a fitted effect of over 40% in size
#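 Here, a 5' biotin and 3' phosphotyrosine-FITC DNA oligonucleotide reports Tdp1 activity: intact substrate bridges AlphaScreen beads, while cleavage leaves a 3' phosphate and drops signal. All incubations at room temperature.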
# PLK1 PBD inh: blocks phosphopeptide binding to human PLK1 polo-box domain; P53350; Plk1 PBD binding of FITC phosphopeptide, fluorescence polarization; Potency, µM, for inactives: max response, negative = inhibition, hits mostly inhibitors; hit rate 2.8% among 360,000; also: series mostly up to about 57 µM; nearly all actives have a fitted effect of over 65% in size
# GCN5L2 inh: inhibitors of human GCN5L2 histone acetyltransferase; Q92830; GCN5L2 HAT assay, ThioGlo1 CoA-SH fluorescence; Potency, µM (doses to about 58.9 µM), for the others: at the highest dose activity change, negative = inhibition, actives largely listed as inhibitors; hit rate 0.21% among 390,000; AID 504327
#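 Compounds, pin-transferred from DMSO stocks, meet 20nM GCN5L2 for 15 min before the reaction begins with H3(1-25) peptide (75uM) and acetyl-CoA (70uM). Thiol-reactive ThioGlo1 reports CoA release over 20 min at room temperature.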
# TDP1 cell CPT: DT40-hTDP1 cell growth loss with CPT; hit rate 12% among 420,000; chicken DT40 Tdp1-/-;hTDP1 cells + 20 nM CPT, ATP luminescence, 48 h; AID 686979; Potency, µM (highest dose often 46.2 µM), for inactives: top-dose activity change, negative = growth inhibition, usual class: inhibitors; also: nearly all actives have a fitted effect of over 55% in size
#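 Chicken DT40 Tdp1-/- cells complemented with human TDP1, 400 cells/well, exposed to compounds plus 20 nM camptothecin for at least 48 h at 37 C; viability read as ATP content by CellTiter-Glo luminescence.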
# VDR inhibitor: vitamin D3 receptor (human) inhibition. P11473. VDR-SRC2-3 peptide fluorescence polarization, 2 h. Potency, µM, without a hit: max response, negative = inhibition, most hits filed as inhibitors. hit rate 0.93% among 400,000. AID 504847
# Target sequence (P11473 whole entry, looked up): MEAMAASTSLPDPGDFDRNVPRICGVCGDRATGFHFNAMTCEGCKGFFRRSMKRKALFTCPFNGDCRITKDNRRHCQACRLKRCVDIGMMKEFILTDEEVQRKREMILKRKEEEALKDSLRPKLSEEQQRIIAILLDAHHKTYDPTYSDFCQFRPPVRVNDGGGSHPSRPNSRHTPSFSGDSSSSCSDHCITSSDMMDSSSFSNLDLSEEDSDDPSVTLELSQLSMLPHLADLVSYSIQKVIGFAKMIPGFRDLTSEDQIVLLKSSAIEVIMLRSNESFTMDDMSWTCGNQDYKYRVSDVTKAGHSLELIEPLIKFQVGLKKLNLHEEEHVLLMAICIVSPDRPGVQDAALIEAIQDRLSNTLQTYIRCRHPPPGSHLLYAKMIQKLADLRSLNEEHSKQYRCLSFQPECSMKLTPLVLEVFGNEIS
#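 Signal is fluorescence polarization, reporting how far test compounds block the interaction of VDR with the SRC2-3 coregulator peptide after a 2 h room-temperature incubation.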
# DT40 TDP1 no CPT: qHTS for Inhibitors of human tyrosyl-DNA phosphodiesterase 1 (TDP1): qHTS in cells in absence of CPT; hit rate 15% among 420,000; DT40 Tdp1-/- hTDP1 cells, no CPT, ATP luminescence, 48 h; Potency, µM (titrated, usually from 46.2 µM), for inactives: at the top dose activity change, negative = growth inhibition, most hits filed as inhibitors; AID 686978, 2013; also: nearly all actives have a fitted effect of over 55% in size
#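 Seeded 400 DT40-hTDP1 cells/well (vehicle DMSO, no 20 nM CPT); pinned compounds; ≥48 hr at 37 °C; CellTiter-Glo luminescence as viability measure.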
# Active calls of the source: *; ? = inconclusive; / = not tested or not shown; [ ] = another dose, or the depositor's remark. Sampled rows, rich in hits. Any-hit rate of the full collection: about 18%. Calls follow the shape of the dose curve; as a rule, active = well fitted curve in the direction sought with a large enough effect; inconclusive = small, poorly fitted or top-dose-only effect, or another doubt; inactive = no such curve, though single readings can be large; an effect the other way counts as inactive or inconclusive. % is scaled to controls: 0 for no effect and ±100 for the full control effect; potency is read from the fitted curve at half-maximal effect.
SMILES,TDP1 inh,PLK1 PBD inh,GCN5L2 inh,TDP1 cell CPT,VDR inhibitor,DT40 TDP1 no CPT
NC(=O)C1CCN(C(=O)c2ccc(NC(=O)c3nsc4ccccc34)cc2)CC1,5%,/,-8%,?,-8%,?
COc1ccc(-c2cc3nc(-c4ccccc4)cc(N4CCC5(CC4)OCCO5)n3n2)cc1,/,-6%,-28%,26µM*,16%,?
CC(=O)c1ccc(NC(=O)CSc2nc3nn(-c4ccccc4)c(=O)c-3c3n2CCCCC3)cc1,/,-5%,/,26µM*,-15%,16µM*
Clc1ccc(Cc2ccccn2)cc1,-5%,1%,-4%,-10%,8%,4%
COc1ccccc1-c1csc(C(O)c2ccccc2)n1 (stereo unspecified),/,-9%,/,23µM*,/,?
Cc1nn(-c2ccc(Cl)cn2)c2c1C(=O)CC(C)(C)C2Br (stereo unspecified),/,-2%,/,?,?,?
O=C(Nc1ccccc1Cl)c1ccc(F)c(S(=O)(=O)NCc2ccc(Cl)c(Cl)c2)c1,0%,/,-11%,?,14%,?
Cc1ccccc1C(=O)Nc1cccc(-c2nnc(SCC(=O)NCc3ccco3)n2C)c1,/,/,/,-28%,/,-28%
CO[C@H]1[C@H](NC(=O)c2ccco2)c2ccccc2C12CCN(Cc1cc(Cl)ccc1O)CC2,/,/,/,-1%[9.04 µM],/,23µM*
CCOC(=O)C(C)On1c(SC(C)C(=O)OCC)nc2ccccc2c1=O (stereo unspecified),7%,-17%,1%,-19%,4%,-14%
COc1cc(C#Cc2c(-c3cncn3C)n(C)c3ccc(-c4ccc5[nH]ccc5c4)cc23)cc(OC)c1,2%,0%,4%,?,-4%,?
Cc1ccccc1-c1nccc(NCc2cccnc2)n1,/,/,-13%,-15%,-9%,-26%
Cc1ccc(C)c(NC2=NC3(CCCCC3)N=C(N)N2)c1,0%,-13%,0%,-11%,-10%,-20%
Cc1ccc(F)c(S(=O)(=O)NC(=O)C2(C)CCN2C(=O)CCc2ccccc2)c1 (stereo unspecified),/,-10%,/,-12%,/,-9%
Nc1cccc(S(=O)(=O)N2CCN(S(=O)(=O)c3c(F)cccc3F)CC2)c1,1%,/,/,/,/,/
CCOc1ccccc1NC(=O)C(OC(=O)c1cc(C)oc1C)c1ccccc1 (stereo unspecified),5%,0%,-12%,?,-8%,18µM*
CC(CCc1ccccc1)NC(=O)CCc1cn(C)c2ccccc12 (stereo unspecified),/,-8%,-4%,-1%,7%,18µM*
O=C(Cc1ccc([N+](=O)[O-])cc1)N1CCN(c2ccc([N+](=O)[O-])cc2)CC1,/,-21%,-15%,18µM*,-3%,7.3µM*
CC(=O)N1CCOc2ccc(S(=O)(=O)NC(C)c3ccccc3)cc21 (stereo unspecified),3%,-24%,1%,-6%,-21%,-2%
CCN(CC)c1cc(CS(=O)c2ccccc2)nc(-c2ccccc2)n1 (stereo unspecified),/,?,/,21µM*,3%,?
Cc1nc(-c2ccc(S(=O)(=O)Nc3ccc(OC(F)(F)F)cc3)cc2)co1,8%,/,1%,?,13%,?
O=C(/C=C/c1ccco1)NC(=S)Nc1ccccc1,/,-26%,-10%,-28%,?,26µM*
CC(=O)Nc1ccc(S(=O)(=O)NCCC(=O)N2CCC(Cc3ccccc3)CC2)cc1,2%,-15%,3%,?,-20%,?
